Among the test systems are T-47D breast; BT-549 breast; MDA-MB-435 melanoma; SW-620 colon; MCF7 breast; HCT-116 colon; HCC-2998 colon; KM12 colon; MDA-MB-468 breast.
Assay in all cases: NCI-60 one-dose screen, 48 h (100 = growth as untreated, 0 = no growth, -100 = all killed)
Conditions in all cases: 10 µM

The panel holds about 83,000 compounds, 20% with a hit somewhere; the sample as a whole holds those more often.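 Each cell line was grown in a 96-well plate and treated with one concentration of compound for 48 hours. Values below 10 were considered active.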 A number with no mark means an inactive call. Active and inactive are the calls of the source.

Turning to `CC(C)CCSc1nc(NC2CC2)c(C#N)c(-c2ccc(C(C)C)cc2)n1`, the growth was 100% in the assay with T-47D breast; 100% in the assay with BT-549 breast; 112% with MDA-MB-435 melanoma; 114% in the assay on SW-620 colon; 97.9% in the assay with MCF7 breast; 108% in the assay on HCT-116 colon. In addition, the growth with HCC-2998 colon is 115%; in the assay on KM12 colon, 107%; with MDA-MB-468 breast, 106%.
As for `CN1CCO/C1=C(/NC(=O)c1ccc(Cl)cc1)[P+](c1ccccc1)(c1ccccc1)c1ccccc1`, the growth was 66% with T-47D breast; 90.1% in the assay with BT-549 breast; 66.7% with MDA-MB-435 melanoma; 97.1% with SW-620 colon; 62.9% with MCF7 breast; 45.9% in the assay on HCT-116 colon. The growth with HCC-2998 colon is 89.1%; with KM12 colon, 64.5%; in the assay on MDA-MB-468 breast, -19.6% (active).
Regarding `Cc1ccc(-c2cc(-c3cc4ccccc4nc3Cl)[nH]c(=O)n2)cc1`, the growth in the assay with T-47D breast is 3.13% (active); in the assay with BT-549 breast, -76.8% (active); with MDA-MB-435 melanoma, 19.1%; in the assay with SW-620 colon it was -46.3% (active); in the assay on MCF7 breast, 1.81% (active); in the assay with HCT-116 colon, -72.8% (active). Also, the growth in the assay with HCC-2998 colon is -1.29% (active); with KM12 colon, -18.6% (active); in the assay with MDA-MB-468 breast, -7.37% (active).
As for `CC1(C)CC[C@]2(C(=O)NCCCNCCCCNCCCN)CC[C@]3(C)C(=CC[C@@H]4[C@@]5(C)Cc6c([nH]c7ccccc67)C(C)(C)[C@@H]5CC[C@]43C)[C@H]2C1`, the growth is 78.7% with T-47D breast; 109% in the assay with BT-549 breast; 106% in the assay on MDA-MB-435 melanoma; 113% in the assay with SW-620 colon; 62.9% with MCF7 breast; 65.3% with HCT-116 colon. Further, the figures for the growth with HCC-2998 colon, with KM12 colon and with MDA-MB-468 breast were 96.5%, 96.4% and 75.3%, respectively.
Regarding `O=c1[nH][nH]c(Nc2ccccc2)c1N=Nc1ccc(F)cc1`, the growth with T-47D breast is 36.4%; with BT-549 breast it was 65.3%; in the assay with MDA-MB-435 melanoma, 99.4%; with SW-620 colon, 109%; with MCF7 breast, 13.9%; in the assay on HCT-116 colon, 87%. For the same molecule, the growth in the assay with HCC-2998 colon was 92.6%; with KM12 colon, 55.3%; in the assay with MDA-MB-468 breast it was 27.8%.
Consider `CCOC(=O)c1sc(N/N=C(\C)c2ccc3c(c2)Nc2ccccc2S3)nc1C`, for which the growth in the assay with T-47D breast is 8.5% (active); in the assay with BT-549 breast, 48.1%; in the assay on MDA-MB-435 melanoma it was 34.5%; in the assay with SW-620 colon it was 20.3%; in the assay with MCF7 breast, -2.84% (active); in the assay on HCT-116 colon, 23.4%. Also, the growth with HCC-2998 colon was 3.51% (active); with KM12 colon it was 7.04% (active); with MDA-MB-468 breast, 8.47% (active).
Consider `O=C1Nc2ccc(Cl)cc2/C1=C/c1ccc(OCc2ccccn2)cc1`, for which the growth in the assay with T-47D breast was 69%; in the assay on BT-549 breast, 78.8%; in the assay on MDA-MB-435 melanoma it was 76.9%; in the assay with SW-620 colon, 47.5%; in the assay with MCF7 breast it was 28.9%; in the assay on HCT-116 colon, 28.5%. Also, the growth is 105% with HCC-2998 colon, 78.8% in the assay with KM12 colon and 50.4% in the assay with MDA-MB-468 breast.
For the molecule `CC(=O)c1cc(C(=O)N2c3ccccc3Sc3ccccc32)n2ccc(C)cc12`, the growth in the assay with T-47D breast was 20.8%; with BT-549 breast, 16%; in the assay with MDA-MB-435 melanoma, 28%; with SW-620 colon it was 25.6%; with MCF7 breast, 26.5%; with HCT-116 colon it was 7.08% (active). Further, the growth is 32.7% in the assay on HCC-2998 colon, 28.3% in the assay with KM12 colon and 3.44% (active) in the assay on MDA-MB-468 breast.
As to `O=C(NO)c1ccc(CNC(=O)[C@H]2Cc3c([nH]c4ccccc34)[C@H](c3ccccc3)N2)cc1`, the growth was -17.7% (active) in the assay on T-47D breast; 55.4% in the assay on BT-549 breast; 5.21% (active) in the assay on MDA-MB-435 melanoma; -43.7% (active) in the assay on SW-620 colon; 14.4% in the assay on MCF7 breast; 10.1% in the assay on HCT-116 colon. Moreover, the growth with HCC-2998 colon was 16.9%; in the assay on KM12 colon, 31.1%; in the assay on MDA-MB-468 breast, -6.19% (active).
On to `O=c1[nH]n(C(=S)N/N=C/c2ccc(F)cc2)c(=O)c2ccccc12`, for which the growth in the assay with T-47D breast was 58.7%; in the assay on BT-549 breast, 70.1%; with MDA-MB-435 melanoma, 84.5%; in the assay on SW-620 colon, 30.4%; in the assay on MCF7 breast it was 15.9%; in the assay on HCT-116 colon, -66% (active). The growth in the assay with HCC-2998 colon is 92.9%; in the assay with KM12 colon, 36.2%; with MDA-MB-468 breast, 57.7%.
With `N#Cc1ccc(-c2nn(-c3ccc(C(=O)O)cc3)cc2CNc2cccc(Br)c2)cc1`, the growth was 35.4% with T-47D breast; 1.51% (active) with BT-549 breast; 59% in the assay with MDA-MB-435 melanoma; 61.2% with SW-620 colon; 48.2% in the assay on MCF7 breast; 19.9% with HCT-116 colon. Further, the growth in the assay with HCC-2998 colon is 4.19% (active); in the assay with KM12 colon it was 22.4%; in the assay with MDA-MB-468 breast it was 66%.
Take `[2H]C([2H])([2H])Oc1ccc2ncc(C#Cc3cncc(C(=O)Nc4ccc(CN5CCN(C)CC5)c(C(F)(F)F)c4)c3)n2n1`: the growth was -24.5% (active) in the assay with T-47D breast; -57.5% (active) with BT-549 breast; -67.2% (active) in the assay with MDA-MB-435 melanoma; -67.8% (active) in the assay with SW-620 colon; -61% (active) with MCF7 breast; -29.5% (active) in the assay with HCT-116 colon. For the same molecule, the growth is -84.8% (active) in the assay on HCC-2998 colon, -94.1% (active) in the assay on KM12 colon and -90.3% (active) in the assay with MDA-MB-468 breast.
On to `O=C(NC(=S)N1CCN(c2ncnc3c2cnn3-c2ccccc2)CC1)c1ccc(Cl)cc1`, for which the growth with T-47D breast is 57.2%; in the assay on BT-549 breast, 63.5%; with MDA-MB-435 melanoma, 89.2%; with SW-620 colon, 68.9%; with MCF7 breast, 38.9%; with HCT-116 colon, 41.9%. In addition, the growth in the assay on HCC-2998 colon was 82.6%; in the assay on KM12 colon, 87.3%; in the assay on MDA-MB-468 breast it was 64.6%.
Regarding `CN(CCF)c1ccc(/C=C/C(=O)c2ccc(N)cc2O)cc1`, the growth in the assay with T-47D breast is 50.7%; with BT-549 breast, 64.1%; in the assay on MDA-MB-435 melanoma, 81.8%; with SW-620 colon, 90.3%; in the assay on MCF7 breast, 71.1%; in the assay on HCT-116 colon, 73%. Further, the growth in the assay on HCC-2998 colon was 88.5%; in the assay with KM12 colon, 44.4%; with MDA-MB-468 breast, 51.4%.

Source of the values: PubChem BioAssay (NCI).
